# Results as given in PubChem BioAssay (NCATS).
# Records with an inconclusive call do not appear. Where a call stands in place of a potency, no number is given. Activity calls are given as the source filed them. The call rests on the fitted dose curve; in most records, active means well fitted curve in the direction sought with a large enough effect; inconclusive means small, poorly fitted or top-dose-only effect, or another doubt; inactive means no such curve, though single readings can be large; an effect the other way counts as inactive or inconclusive.
# Experiments:
# [1] = qHTS of pediatric cancer cell lines to identify multiple opportunities for drug repurposing: Primary screen for NB1643 cells (AID 1347099); further: nearly all actives have a fitted effect of over 50% in size; further: potency means the concentration at half of the fitted maximal effect
# Method in brief: (§1)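 Plated cells (500-1,000 per well, growth media) were allowed to settle for 5 hours, treated with compound dilutions for 48 hours, then lysed with CellTiter-Glo for 15 min at room temperature before luminescence reading.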
# [2] = qHTS of pediatric cancer cell lines to identify multiple opportunities for drug repurposing: Primary screen for LAN-5 cells (AID 1347100); further: potency means the concentration at half of the fitted maximal effect
# Method in brief: (§2)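 Cells (500-1,000/well) rested 5 h, then received compounds for 48 h; metabolically active cells were measured by CellTiter-Glo luminescence. Final concentrations spanned up to 46 µM (MIPE, 11-point) or 0.59 nM-46 µM (NPC, 8-point) in primary screens, 11-point in follow-ups.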
# [3] = qHTS of pediatric cancer cell lines to identify multiple opportunities for drug repurposing: Primary screen for BT-12 cells (AID 1347101); further: nearly all actives have a fitted effect of over 25% in size; further: potency means the concentration at half of the fitted maximal effect
# Method in brief: as §2
# [4] = qHTS of pediatric cancer cell lines to identify multiple opportunities for drug repurposing: Primary screen for Rh18 cells (AID 1347102); further: nearly all actives have a fitted effect of over 65% in size; further: potency means the concentration at half of the fitted maximal effect
# Method in brief: as §2
# [5] = qHTS of pediatric cancer cell lines to identify multiple opportunities for drug repurposing: Primary screen for OHS-50 cells (AID 1347103); further: nearly all actives have a fitted effect of over 40% in size; further: potency means the concentration at half of the fitted maximal effect
# Method in brief: as §2
# [6] = qHTS of pediatric cancer cell lines to identify multiple opportunities for drug repurposing: Primary screen for RD cells (AID 1347104); further: nearly all actives have a fitted effect of over 55% in size; further: potency means the concentration at half of the fitted maximal effect
# Method in brief: as §1
# [7] = qHTS of pediatric cancer cell lines to identify multiple opportunities for drug repurposing: Primary screen for Rh41 cells (AID 1347108); further: nearly all actives have a fitted effect of over 70% in size; further: potency means the concentration at half of the fitted maximal effect
# Method in brief: as §1
# [8] = qHTS of pediatric cancer cell lines to identify multiple opportunities for drug repurposing: Primary screen for control Hh wild type fibroblast cells (AID 1347106);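 further: series mostly up to about 46 µM; a drop in luminescence marks cytotoxicity and a rise apparent proliferation; nearly all actives have a fitted effect of over 55% in size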
# Method in brief: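 Viability after 48 h compound treatment at 37C, 500-1,000 cells/well, read as ATP luminescence with CellTiter-Glo. Primary screens used 11-point (MIPE, 0.78 nM-46 µM) or 8-point (NPC, 0.59 nM-46 µM) final concentrations; follow-up screens used 11-point dilutions.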
# [9] = qHTS of pediatric cancer cell lines to identify multiple opportunities for drug repurposing: Primary screen for MG 63 (6-TG R) cells (AID 1347105); further: nearly all actives have a fitted effect of over 50% in size; further: potency means the concentration at half of the fitted maximal effect
# Method in brief: as §1
# [10] = qHTS of pediatric cancer cell lines to identify multiple opportunities for drug repurposing: Primary screen for Rh30 cells (AID 1347107); further: nearly all actives have a fitted effect of over 75% in size; further: potency means the concentration at half of the fitted maximal effect
# Method in brief: as §2
Structure (SMILES),Potency [1],Potency [2],Potency [3],Potency [4],Potency [5],Potency [6],Potency [7],Potency [8],Potency [9],Potency [10]
Nc1[nH]nc2nnc(-c3c(-c4ccccc4)nn4ccccc34)cc12,1.87 µM (active),6.62 µM (active),6.85 µM (active),2.64 µM (active),1.93 µM (active),11.8 µM (active),5.9 µM (active),,,
CC(C)CN(C[C@H](O)[C@H](Cc1ccccc1)NC(=O)O[C@H]1CCOC1)S(=O)(=O)c1ccc(N)cc1,inactive,inactive,,inactive,,,,,,
C[C@@H]1CC=CC=CC=CC=C[C@@H](O[C@@H]2O[C@H](C)[C@@H](O)[C@H](N)[C@H]2O)C[C@@H]2O[C@](O)(C[C@@H](O)C[C@@H]3O[C@@H]3C=CC(=O)O1)C[C@H](O)[C@@H]2C(=O)O,inactive,inactive,15.3 µM (active),,9.68 µM (active),,,inactive,,
O=C(CO)N1CCC(c2[nH]nc(-c3ccc(Cl)cc3)c2-c2ccncn2)CC1,inactive,inactive,inactive,,inactive,inactive,,inactive,inactive,
O=C1Nc2ccc(I)cc2C1=Cc1cc(Br)c(O)c(Br)c1,inactive,inactive,inactive,inactive,,inactive,,inactive,,inactive
NC(=O)c1ccc(N(C(N)=O)c2c(F)cccc2F)nc1-c1ccc(F)cc1F,inactive,inactive,inactive,inactive,,inactive,,inactive,,inactive
Cn1c(=O)c(Oc2ccc(F)cc2F)cc2cnc(NC3CCOCC3)nc21,inactive,inactive,inactive,inactive,,inactive,inactive,inactive,,
O=C1C(CCC(O)c2ccc(F)cc2)C(c2ccc(O)cc2)N1c1ccc(F)cc1 (configuration not stated),inactive,inactive,inactive,inactive,,inactive,inactive,inactive,,inactive
CC(C)(C)c1[nH]cnc1C=c1[nH]c(=O)c(=Cc2ccccc2)[nH]c1=O,48.1 µM (active),0.001 µM (active),0.0111 µM (active),,35.2 µM (active),34 µM (active),,inactive,,
CC[C@H](C)n1cc(C)c2c(C(=O)NCc3c(C)cc(C)[nH]c3=O)cc(-c3ccc(N4CCNCC4)nc3)cc21,1.66 µM (active),23.5 µM (active),30.6 µM (active),,24.3 µM (active),4.69 µM (active),,inactive,23.5 µM (active),
NS(=O)(=O)c1ccc(Nc2nc(OCC3CCCCC3)c3[nH]cnc3n2)cc1,18.7 µM (active),16.6 µM (active),inactive,inactive,,,inactive,inactive,inactive,
N#CC(c1ccc(Cl)cc1)c1c(Cl)cc(-n2ncc(=O)[nH]c2=O)cc1Cl (configuration not stated),18.7 µM (active),7.43 µM (active),21.7 µM (active),,15.3 µM (active),,,inactive,14.8 µM (active),
CN[C@@H]1CN(c2ccc3c(=O)c(C(=O)O)cn(-c4nccs4)c3n2)C[C@@H]1OC,1.62 µM (active),1.02 µM (active),9.43 µM (active),,16.8 µM (active),14.4 µM (active),,inactive,,
CN1N=C(N)c2cn([C@@H]3O[C@H](COP(=O)(O)O)[C@@H](O)[C@@H]3O)c3ncnc1c23,16.6 µM (active),0.166 µM (active),,9.35 µM (active),0.193 µM (active),,,,,
Cn1c(=O)c(-c2c(Cl)cccc2Cl)cc2cnc(Nc3cccc(C(=O)O)c3)nc21,inactive,inactive,inactive,,,inactive,,inactive,,inactive
COc1cc(C=CC(=O)O)ccc1O,inactive,inactive,inactive,inactive,,inactive,inactive,inactive,,inactive
O=C1C(c2c(O)[nH]c3ccccc23)=Nc2ccccc21,inactive,inactive,,inactive,inactive,,,,,
C[C@@H]1O[C@@H](O[C@H]2CC[C@@]3(C)[C@H](CC[C@@H]4[C@H]3C[C@@H](O)[C@]3(C)[C@@H](C5=CC(=O)OC5)CC[C@]43O)C2)C[C@H](O)[C@@H]1O[C@H]1C[C@H](O)[C@H](O[C@H]2C[C@H](O)[C@@H](O)[C@@H](C)O2)[C@H](C)O1 (stereo in doubt),0.429 µM (active),0.241 µM (active),0.14 µM (active),,0.14 µM (active),0.121 µM (active),0.171 µM (active),,0.0679 µM (active),
COc1cc(Nc2nc3ccccc3nc2NS(=O)(=O)c2ccc(NC(=O)c3ccc(C)c(OC)c3)cc2)cc(OC)c1,inactive,inactive,,inactive,,,,,,
O=C(O)CCC=CCC[C@@H]1[C@H](N2CCCCC2)[C@@H](O)C[C@@H]1OCc1ccc(-c2ccccc2)cc1,5.9 µM (active),inactive,inactive,inactive,,,18.7 µM (active),inactive,,
CN[C@@H](C)[C@H]1[C@H](O)C[C@@]2(C)[C@@H]3CC[C@H]4C(C)(C)[C@@H](NC)CC[C@@]45C[C@@]35CC[C@]12C,inactive,inactive,inactive,inactive,,,inactive,inactive,inactive,inactive
Cc1ccccc1C(C(=O)NC1CCCCC1)N(C(=O)CNc1ccc(C#N)cc1)c1cccc(F)c1 (configuration not stated),inactive,inactive,inactive,inactive,,inactive,inactive,inactive,,inactive
CN(C)CCOc1cc(-c2cn[nH]c2)ccc1NC(=O)C1COc2ccccc2O1 (configuration not stated),9.35 µM (active),inactive,inactive,inactive,,inactive,,inactive,,inactive
CC1=C(CC(=O)O)c2cc(F)ccc2C1=Cc1ccc(S(C)=O)cc1 (configuration not stated),7.43 µM (active),26.4 µM (active),inactive,,,,,,,inactive
O[C@@H](COc1cccc2ncccc12)CN1CCN(C2c3ccccc3[C@@H]3[C@H](c4ccccc42)C3(F)F)CC1 (some centres not stated),3.32 µM (active),4.73 µM (active),24.3 µM (active),,15.5 µM (active),18.7 µM (active),18.7 µM (active),inactive,29.6 µM (active),16.6 µM (active)
